# Measurements published in PubChem BioAssay (NCATS).
# Inconclusive results are not listed. A call without a number means that no potency is given here. Activity calls are given as the source filed them. Unless noted, calls follow the shape of the dose curve; as a rule, active = well fitted curve in the direction sought with a large enough effect; inconclusive = small, poorly fitted or top-dose-only effect, or another doubt; inactive = no such curve, though single readings can be large; an effect the other way counts as inactive or inconclusive.
# What was measured:
# [1] = target: Vitamin D3 receptor (Homo sapiens) (UniProt P11473); assay: qHTS assay for small molecule agonists of vitamin D receptor signaling (AID 588543; calls by dose curve)
# Sequence of Vitamin D3 receptor (Homo sapiens) (P11473 whole entry, looked up): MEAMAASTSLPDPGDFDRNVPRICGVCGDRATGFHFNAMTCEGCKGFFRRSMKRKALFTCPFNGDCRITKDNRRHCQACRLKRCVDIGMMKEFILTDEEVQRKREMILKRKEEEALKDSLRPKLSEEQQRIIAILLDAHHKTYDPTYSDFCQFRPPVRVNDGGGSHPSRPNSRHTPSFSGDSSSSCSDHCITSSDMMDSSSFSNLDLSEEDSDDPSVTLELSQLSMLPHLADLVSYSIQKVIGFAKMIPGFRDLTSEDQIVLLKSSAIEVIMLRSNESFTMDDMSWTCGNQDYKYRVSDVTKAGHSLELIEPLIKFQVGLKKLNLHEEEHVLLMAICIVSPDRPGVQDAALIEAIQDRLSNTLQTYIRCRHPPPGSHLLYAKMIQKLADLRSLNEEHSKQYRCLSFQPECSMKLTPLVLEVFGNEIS
# Summary of the method: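 Agonist-mode beta-lactamase reporter: HEK293T VDR-UAS-bla cells in charcoal-stripped 2% FBS, compound series 16 h 37 C, CCF4 2 h RT. EC50 from Hill fit, scaled against DMSO and 50 nM calcitriol control.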
# [2] = qHTS assay for small molecule agonists of retinoid X receptor alpha signaling (AID 588544; calls by dose curve); conditions: HEK293T RXRa-UAS-bla, beta-lactamase reporter, 18 h; 530 nm emission
# [3] = target: Retinoic acid receptor RXR-alpha (Homo sapiens) (UniProt P19793); assay: as above
# Sequence of Retinoic acid receptor RXR-alpha (Homo sapiens) (P19793 whole entry, looked up): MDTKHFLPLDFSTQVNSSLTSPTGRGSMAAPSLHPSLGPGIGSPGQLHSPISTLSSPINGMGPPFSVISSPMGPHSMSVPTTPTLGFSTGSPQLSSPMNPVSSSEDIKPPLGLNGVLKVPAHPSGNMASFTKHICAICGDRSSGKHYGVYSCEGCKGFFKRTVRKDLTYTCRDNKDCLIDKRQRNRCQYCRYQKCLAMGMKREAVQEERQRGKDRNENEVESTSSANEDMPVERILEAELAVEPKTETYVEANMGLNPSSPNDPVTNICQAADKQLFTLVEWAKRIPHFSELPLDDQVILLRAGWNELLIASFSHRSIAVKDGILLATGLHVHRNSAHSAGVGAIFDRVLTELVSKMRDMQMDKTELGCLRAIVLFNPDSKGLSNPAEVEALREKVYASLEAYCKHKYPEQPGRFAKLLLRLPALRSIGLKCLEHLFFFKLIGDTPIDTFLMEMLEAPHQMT
# [4] = qHTS assay for small molecule antagonists of retinoid X receptor alpha signaling (AID 588546; active = well fitted inhibition curve with a large enough effect in the signal ratio, with a control signal flat, not every such curve was filed as active; the % refers to the signal ratio;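 also: cells stimulated with 9-cis-retinoic acid as agonist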); conditions: HEK293T RXRa-UAS-bla, beta-lactamase ratio, antagonist mode; measured here: W530 green channel, cytotoxicity proxy
# Summary of the method: (§1)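 Beta-lactamase reporter inhibition, read as CCF4 fluorescence ratio (ex 405, em 460/530 nm) after 2 h at RT. HEK293T UAS-bla cells, 2500/well, were stimulated with 9-cis-RA at 500 or 100 nM final alongside test compound for 18 h at 37 C.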
# [5] = target: Retinoic acid receptor RXR-alpha (Homo sapiens) (UniProt P19793); assay: as above; conditions: HEK293T RXRa-UAS-bla, beta-lactamase ratio, antagonist mode
# Summary of the method: as §1
# [6] = target: Thyroid hormone receptor beta (Homo sapiens) (UniProt P10828); assay: qHTS assay for small molecule antagonists of thyroid hormone receptor beta signaling (AID 588547; active = well fitted inhibition curve with a large enough effect in the signal ratio, with a control signal flat, not every such curve was filed as active; the % refers to the signal ratio;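 also: cells stimulated with 0.4 nM T3 agonist during compound exposure; series mostly up to about 77 µM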); conditions: TR-UAS-bla HEK293, beta-lactamase ratio, antagonist mode, 18 h
# Sequence of Thyroid hormone receptor beta (Homo sapiens) (P10828 whole entry, looked up): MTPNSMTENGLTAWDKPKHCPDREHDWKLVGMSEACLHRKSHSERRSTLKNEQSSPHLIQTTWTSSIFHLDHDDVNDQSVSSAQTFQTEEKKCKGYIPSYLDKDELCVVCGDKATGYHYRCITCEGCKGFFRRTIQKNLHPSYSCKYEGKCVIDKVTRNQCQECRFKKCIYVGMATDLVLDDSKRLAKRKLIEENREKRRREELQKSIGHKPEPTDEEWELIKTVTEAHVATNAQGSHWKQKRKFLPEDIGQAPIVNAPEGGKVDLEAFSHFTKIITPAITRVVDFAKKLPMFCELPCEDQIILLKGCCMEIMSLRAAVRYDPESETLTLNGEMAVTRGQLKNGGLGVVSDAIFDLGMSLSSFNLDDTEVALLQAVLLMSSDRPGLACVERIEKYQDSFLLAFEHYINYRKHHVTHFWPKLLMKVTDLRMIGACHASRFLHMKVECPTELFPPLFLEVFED
# Summary of the method: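 Inhibition of T3-driven (0.4nM final) beta-lactamase reporter activity was measured over 0.59 nM to 92 uM compound after 18 h at 37 C. The cells were GripTite HEK293 TR-UAS-bla in charcoal/dextran-stripped serum, with CCF4 ratio read-out and IC50 from Hill fits.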
# [7] = target: Voltage-gated inwardly rectifying potassium channel KCNH2 (Homo sapiens) (UniProt Q12809); assay: qHTS Assay for Small Molecule Inhibitors of the Human hERG Channel Activity (AID 588834);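 also: top concentration of the series differs between compounds; lower thallium flux fluorescence means stronger hERG block; nearly all actives have a fitted effect of over 50% in size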
# Sequence of Voltage-gated inwardly rectifying potassium channel KCNH2 (Homo sapiens) (Q12809 whole entry, looked up): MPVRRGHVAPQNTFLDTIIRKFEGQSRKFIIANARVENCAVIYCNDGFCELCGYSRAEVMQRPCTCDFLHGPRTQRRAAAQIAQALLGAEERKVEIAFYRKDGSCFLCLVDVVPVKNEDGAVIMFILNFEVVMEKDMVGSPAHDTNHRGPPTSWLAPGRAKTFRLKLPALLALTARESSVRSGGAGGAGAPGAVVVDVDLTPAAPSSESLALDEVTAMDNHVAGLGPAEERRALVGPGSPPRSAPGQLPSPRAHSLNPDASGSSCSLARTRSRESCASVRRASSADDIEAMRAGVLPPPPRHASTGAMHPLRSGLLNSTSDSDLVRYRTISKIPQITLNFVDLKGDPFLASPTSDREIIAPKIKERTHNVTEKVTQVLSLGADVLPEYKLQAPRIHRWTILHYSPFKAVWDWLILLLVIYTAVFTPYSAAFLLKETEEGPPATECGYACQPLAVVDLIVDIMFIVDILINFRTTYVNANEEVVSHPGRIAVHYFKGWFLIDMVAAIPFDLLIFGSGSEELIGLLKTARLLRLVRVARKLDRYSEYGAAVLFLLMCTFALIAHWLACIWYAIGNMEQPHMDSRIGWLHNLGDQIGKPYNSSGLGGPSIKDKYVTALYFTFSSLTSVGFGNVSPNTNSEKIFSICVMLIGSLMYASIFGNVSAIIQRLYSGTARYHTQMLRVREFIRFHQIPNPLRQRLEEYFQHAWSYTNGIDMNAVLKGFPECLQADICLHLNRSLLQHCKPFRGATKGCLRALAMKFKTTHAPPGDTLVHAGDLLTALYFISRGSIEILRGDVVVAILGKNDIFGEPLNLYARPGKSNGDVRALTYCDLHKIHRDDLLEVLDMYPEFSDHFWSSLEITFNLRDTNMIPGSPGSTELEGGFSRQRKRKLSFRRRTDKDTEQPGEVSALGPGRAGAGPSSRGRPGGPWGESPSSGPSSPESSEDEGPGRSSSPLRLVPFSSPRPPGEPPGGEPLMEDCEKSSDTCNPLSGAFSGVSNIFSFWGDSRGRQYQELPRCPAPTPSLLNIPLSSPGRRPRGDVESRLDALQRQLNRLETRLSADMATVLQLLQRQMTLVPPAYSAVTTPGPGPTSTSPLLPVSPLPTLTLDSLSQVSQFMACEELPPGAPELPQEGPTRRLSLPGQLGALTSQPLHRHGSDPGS
# Summary of the method: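 Kinetic FDSS fluorescence; U2OS + hERG BacMam (~100 virus particles/cell); FluxOR Tl+ flux; ~10 min cpd; AC50 (Hill).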
# [8] = qHTS assay for small molecule agonists of the antioxidant response element (ARE) signaling pathway (AID 651741; active = well fitted activation curve with a large enough effect in the signal ratio; the % refers to the signal ratio)
# Summary of the method: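 Seeding 2,000 ARE-bla HepG2 cells per well preceded a 5 h incubation at 37 C/5% CO2 and a 16 h compound exposure at 37 C. Beta-lactamase reporter activity was then quantified by fluorescence after 2 h with LiveBLAzer B/G FRET substrate.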
# [9] = qHTS assay for small molecule activators of the nuclear factor-kappa B (NF-kB) signaling pathway (AID 651749; active = well fitted activation curve with a large enough effect in the signal ratio; the % refers to the signal ratio; also: series mostly up to about 77 µM); conditions: NF-kB-bla ME-180 cells, beta-lactamase FRET ratio, 16 h; activation: stronger effect = higher value
# Summary of the method: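 Stably transfected ME-180 line; NF-kB response element upstream of beta-lactamase. Treatment: compound or DMSO, 16 hr. Detection: fluorescent FRET substrate.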
# [10] = qHTS assay for small molecule disruptors of the mitochondrial membrane potential - 1 hr assay (AID 651754; calls by dose curve; also: nearly all actives have a fitted effect of over 35% in size)
# Summary of the method: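 Steps: seed HepG2 cells and let attach overnight; pin-transfer compound or vehicle; incubate 1 hr at 37C; add Mito-MPS dye for 30 min; read two-channel fluorescence for monomer and aggregate forms.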
# [11] = qHTS assay for small molecule disruptors of the mitochondrial membrane potential - 5 hr assay (AID 651755; calls by dose curve; also: nearly all actives have a fitted effect of over 40% in size)
# Summary of the method: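 HepG2, 2,000 cells/well, overnight attach; cpd or DMSO 5 hr, 37C/5% CO2; Mito-MPS 30 min 37C; fluor 490/535 + 540/590 nm.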
# [12] = target: Tumor necrosis factor (Homo sapiens) (UniProt P01375); assay: qHTS assay to identify small molecules that stimulate Tumor Necrosis Factor-alpha (TNF-alpha) secretion (AID 651757; active = well fitted curve in the direction sought with a large enough effect in the signal ratio; the % refers to the signal ratio)
# Sequence of Tumor necrosis factor (Homo sapiens) (P01375 whole entry, looked up): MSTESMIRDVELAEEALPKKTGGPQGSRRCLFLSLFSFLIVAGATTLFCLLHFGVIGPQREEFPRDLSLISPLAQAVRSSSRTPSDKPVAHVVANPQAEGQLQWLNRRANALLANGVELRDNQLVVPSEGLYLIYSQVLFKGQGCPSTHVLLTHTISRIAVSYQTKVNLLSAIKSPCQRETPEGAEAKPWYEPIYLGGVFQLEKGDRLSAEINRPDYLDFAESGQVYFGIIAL
# Summary of the method: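 Secreted TNF-alpha from compound-treated THP-1 cells (17 hrs, 37 C) was quantified with a homogeneous time-resolved fluorescence antibody assay.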
# [13] = qHTS assay to identify small molecules that stimulate interleukin-8 (IL-8) secretion (AID 651758; active = well fitted activation curve with a large enough effect in the signal ratio; the % refers to the signal ratio)
# Summary of the method: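 Secreted IL-8 measured by TR-FRET sandwich (cryptate and XL665 antibodies) from THP-1 cells exposed to compound overnight (16 hrs, 37 C).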
# [14] = qHTS assay for environmental chemicals that activate the Aryl hydrocarbon Receptor (AhR) signaling pathway (AID 651777); conditions: 1A2-DRE human hepatoma cells, luciferase, 24 h; activation: stronger effect = higher value; also: nearly all actives have a fitted effect of over 15% in size
# Summary of the method: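 Human hepatoma 1A2-DRE cells, stably carrying a dioxin response element and CYP1A2 promoter driving luciferase, were exposed to compounds for 24 hr at 37 C and 5% CO2. Luciferase signal was then read after 30 min One-Glo at room temperature.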
# [15] = target: Peroxisome proliferator-activated receptor alpha (Homo sapiens) (UniProt Q07869); assay: qHTS assay for small molecule agonists of the peroxisome proliferator-activated receptor alpha (PPARalpha) signaling pathway (AID 651778); conditions: PathHunter PPARalpha complementation, chemiluminescence, 6 h; max response: stronger effect = higher value
# Sequence of Peroxisome proliferator-activated receptor alpha (Homo sapiens) (Q07869 whole entry, looked up): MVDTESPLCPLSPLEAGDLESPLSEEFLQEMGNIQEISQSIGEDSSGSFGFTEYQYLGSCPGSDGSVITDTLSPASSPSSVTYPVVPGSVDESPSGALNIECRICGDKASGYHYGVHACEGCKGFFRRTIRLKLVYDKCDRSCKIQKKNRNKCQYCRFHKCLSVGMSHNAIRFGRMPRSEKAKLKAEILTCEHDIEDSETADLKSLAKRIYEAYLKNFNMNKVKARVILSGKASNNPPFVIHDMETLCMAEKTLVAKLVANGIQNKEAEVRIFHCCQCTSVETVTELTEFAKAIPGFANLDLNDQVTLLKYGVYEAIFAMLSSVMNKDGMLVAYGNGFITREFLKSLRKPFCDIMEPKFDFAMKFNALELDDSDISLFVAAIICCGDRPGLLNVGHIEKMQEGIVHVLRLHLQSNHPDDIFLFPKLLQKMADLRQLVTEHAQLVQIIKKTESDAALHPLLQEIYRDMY
# Summary of the method: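 Chemiluminescence from complemented enzyme reported PPARalpha activation in cells after 6 hr of compound treatment at 37 C. The detection reagent was incubated for 60 min at room temperature, and compounds were scored as agonists.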
# [16] = target: Nuclear receptor ROR-gamma (Homo sapiens) (UniProt P51449); assay: qHTS assay for small molecule antagonists of the retinoid-related orphan receptor gamma (ROR-gamma) signaling pathway (AID 651802);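 also: CHO cells with doxycycline-induced ROR-gamma expression; series mostly up to about 92 µM; nearly all actives have a fitted effect of over 60% in size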
# Sequence of Nuclear receptor ROR-gamma (Homo sapiens) (P51449 whole entry, looked up): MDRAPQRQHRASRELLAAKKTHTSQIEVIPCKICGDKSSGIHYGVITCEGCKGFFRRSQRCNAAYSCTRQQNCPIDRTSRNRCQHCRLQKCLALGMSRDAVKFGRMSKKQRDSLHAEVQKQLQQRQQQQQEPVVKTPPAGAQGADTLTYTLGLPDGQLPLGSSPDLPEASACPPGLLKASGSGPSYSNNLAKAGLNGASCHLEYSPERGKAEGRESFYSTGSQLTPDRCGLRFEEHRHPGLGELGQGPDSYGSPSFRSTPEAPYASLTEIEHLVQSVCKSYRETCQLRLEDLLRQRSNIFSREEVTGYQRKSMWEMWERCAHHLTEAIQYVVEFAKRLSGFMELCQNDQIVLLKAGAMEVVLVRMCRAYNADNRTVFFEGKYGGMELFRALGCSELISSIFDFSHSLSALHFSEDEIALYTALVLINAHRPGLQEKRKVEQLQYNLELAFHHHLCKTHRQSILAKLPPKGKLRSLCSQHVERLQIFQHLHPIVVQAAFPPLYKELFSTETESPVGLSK
# Summary of the method: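 Antagonism is scored as a fall in luminescence from a RORE-luciferase reporter in CHO cells expressing ROR under a TET-inducible promoter, measured 16hr after doxycycline induction in the presence of compound.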
# [17] = qHTS assay for small molecule agonists of the antioxidant response element (ARE) signaling pathway measured by Nrf2-dependant transcriptional activity (AID 720636; active = well fitted curve in the direction sought with a large enough effect in the repeat runs; an effect the other way counts as inactive or inconclusive)
# Summary of the method: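 ARE-luc HepG2 cells carrying an Nrf2-responsive luciferase reporter were plated in medium with 1% dialyzed FBS, left 6 hr at 37 C to attach, then exposed to compound for 16 hr. Luciferase luminescence was read after ONE-Glo addition.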
# [18] = qHTS assay for small molecule antagonists of the retinoid-related orphan receptor gamma (ROR-gamma) signaling pathway - cell viability counter screen (AID 720652; active = well fitted curve in the direction sought with a large enough effect in the repeat runs; an effect the other way counts as inactive or inconclusive;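 also: potency is read from the fitted curve at half-maximal effect; compound exposure lasted 16 hr before ATP read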)
# Summary of the method: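 Cytotoxicity is quantified via intracellular ATP (CellTiter-Glo luminescence) in doxycycline-induced CHO ROR response element-luciferase reporter cells treated with compound for 16 hr at 37 C, 5% CO2.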
# [19] = qHTS assay for small molecule agonists of the antioxidant response element (ARE) signaling pathway measured by Nrf2-dependant transcriptional activity - cell viability counter screen (AID 720653; active = well fitted curve in the direction sought with a large enough effect in the repeat runs; an effect the other way counts as inactive or inconclusive); conditions: ARE-bla HepG2 viability, CellTiter-Glo ATP luminescence, 16 h; max response: stronger effect = lower value
# Summary of the method: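 Cytotoxicity counter screen: intracellular ATP quantified by CellTiter-Glo luminescence in the same ARE-bla HepG2 plates, after 16 h compound exposure and a 2 h beta-lactamase substrate step.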
# [20] = qHTS assay for cell viability of the p53RE-bla HCT-116 cell line (AID 743292); also: nearly all actives have a fitted effect of over 55% in size
# Summary of the method: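 CellSensor p53RE-bla HCT-116 cells, 4,000/well, preincubated 5 h at 37 C, then exposed to compounds in DMSO for 16 h at 37 C. Viability read as CellTiter-Glo luminescence (intracellular ATP) after 30 min at room temperature.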
# [21] = target: Nuclear receptor subfamily 1 group I member 2 (Rattus norvegicus) (UniProt Q9R1A7); assay: qHTS assay for small molecule activators of the rat pregnane X receptor (rPXR) signaling pathway (AID 651751; call rule not given here); conditions: rPXR reporter cells, luciferase (One-Glo), 24 h
# Sequence of Nuclear receptor subfamily 1 group I member 2 (Rattus norvegicus) (Q9R1A7 whole entry, looked up): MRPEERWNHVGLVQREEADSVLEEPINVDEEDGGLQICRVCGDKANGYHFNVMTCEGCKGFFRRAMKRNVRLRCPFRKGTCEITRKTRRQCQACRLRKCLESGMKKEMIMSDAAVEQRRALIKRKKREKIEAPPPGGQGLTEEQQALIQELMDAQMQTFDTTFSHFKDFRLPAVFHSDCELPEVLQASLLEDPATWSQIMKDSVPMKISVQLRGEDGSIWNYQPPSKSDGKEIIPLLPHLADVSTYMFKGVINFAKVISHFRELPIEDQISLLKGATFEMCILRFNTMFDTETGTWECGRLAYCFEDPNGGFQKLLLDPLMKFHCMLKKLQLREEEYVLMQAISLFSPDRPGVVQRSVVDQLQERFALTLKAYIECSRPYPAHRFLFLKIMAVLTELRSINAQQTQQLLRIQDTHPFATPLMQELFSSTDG
# [22] = qHTS assay for small molecule activators of the human pregnane X receptor (PXR) signaling pathway (AID 720659; call rule not given here)
structure (smiles),measurement,setting,value
O=[N+]([O-])c1cc(C(F)(F)F)cc([N+](=O)[O-])c1Cl,outcome,[1],inactive
same,max response,[2],2.71%
same,Potency,[3],inactive
same,max response,[4],0.867%
same,max response,[5],20% (inactive)
same,activity change % (negative = inhibition),[6],-4.32% (inactive)
same,Potency,[7],inactive
same,Potency,[8],inactive
same,activation,[9],-0.593% (inactive)
same,Potency,[10],inactive
same,Potency,[11],inactive
same,Potency,[12],inactive
same,Potency,[13],inactive
same,activation,[14],0.493% (inactive)
same,max response,[15],-4.28% (inactive)
same,Potency,[16],inactive
same,Potency,[17],inactive
same,Potency,[18],66.8 µM (active)
same,max response,[19],4.67% (inactive)
same,Potency,[20],inactive
same,max response,[21],-2.25% (inactive)
same,outcome,[22],inactive
